In PubChem BioAssay (EPA / NIEHS):
Values joined by “and” are separate entries in the source; they are usually repeats but may differ in a detail not shown here. Equal values may be shown once. A structure can be active in one record and inactive in another. Active and inactive are the calls of the source. The calls were made as follows: active = hit-call score of the fitted dose curve at least 0.9, where 1 is the maximum; inactive = score below 0.9.

Read-out: not listed separately
Experiment: BSK_3C_SRB: Viability Assessment in the BioMAP Diversity Plus: 3C Assay (AID 2283023);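 also: fitted both ways against DMSO so a hit may be signal rise or drop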
Settings: primary human endothelial cells (HUVEC)
Method in brief: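 Cytotoxicity readout in parallel HUVEC 3C cultures: after 24 h compound exposure, cells fixed with 10% TCA, stained with 0.1% SRB and read at 560 nm. Gain or loss relative to DMSO fitted.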

Row | Compound | outcome | AC50
1 | C=CC(=O)NC(C)(C)C | inactive | –
2 | CC(C)CCCCCOC(=O)CS | inactive | –
3 | Oc1ccccc1Cc1ccccc1O | inactive | –
4 | C1CNCCN1 | inactive | –
5 | C[N+](C)(C)CCCNS(=O)(=O)C(F)(F)C(F)(F)C(F)(F)C(F)(F)C(F)(F)C(F)(F)C(F)(F)C(F)(F)F | – | 30.7 µM (active) and 20.8 µM (active)
6 | CCCCC1C(=O)N(c2ccccc2)N(c2ccccc2)C1=O | inactive | –
7 | c1ccc2sc(SSN3CCOCC3)nc2c1 | – | 6.19 µM (active)
8 | O=C1CCCCCCCCCCCN1 | inactive | –
9 | O=C(Oc1ccccc1)c1ccccc1C(=O)Oc1ccccc1 | – | 20 µM (active)

Read-out: Matrix Metallopeptidase 1 (MMP1), MMP1 (gene 4312)
Experiment: BSK_BE3C_MMP1: BioMAP Diversity Plus: BE3C Assay for Matrix Metallopeptidase 1 (MMP1) Biomarker Activity (AID 2283024)
Settings: primary human bronchial epithelial cells; actives raise or lower the signal
Method in brief: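 Dose cells, wait 24 h, run MMP1 ELISA; cells are human bronchial epithelial primaries. Both increases and decreases relative to DMSO counted.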

Row | Compound | outcome | AC50
10 | C=CC(=O)NC(C)(C)C | inactive | –
11 | CC(C)CCCCCOC(=O)CS | inactive | –
12 | Oc1ccccc1Cc1ccccc1O | inactive | –
13 | C1CNCCN1 | inactive | –
14 | C[N+](C)(C)CCCNS(=O)(=O)C(F)(F)C(F)(F)C(F)(F)C(F)(F)C(F)(F)C(F)(F)C(F)(F)C(F)(F)F | inactive | 19.6 µM (active)
15 | CCCCC1C(=O)N(c2ccccc2)N(c2ccccc2)C1=O | inactive | –
16 | c1ccc2sc(SSN3CCOCC3)nc2c1 | inactive | –
17 | O=C1CCCCCCCCCCCN1 | inactive | –
18 | O=C(Oc1ccccc1)c1ccccc1C(=O)Oc1ccccc1 | inactive | –

Read-out: not listed separately
Experiment: BSK_3C_Vis: BioMAP Diversity Plus: 3C Assay for Morphology Visualization (AID 2283025);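 also: fitted both ways so gain or loss versus DMSO counts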;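 as to AC50: light microscopy image of cell morphology used as background control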
Settings: primary human endothelial cells (HUVEC)
Method in brief: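 Endothelial cells from human umbilical vein were treated with test chemicals for 24 h and inspected by light microscopy for changes in cell conformation.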

Row | Compound | outcome | AC50
19 | C=CC(=O)NC(C)(C)C | inactive | –
20 | CC(C)CCCCCOC(=O)CS | inactive | –
21 | C1CNCCN1 | inactive | –
22 | CCCCC1C(=O)N(c2ccccc2)N(c2ccccc2)C1=O | – | 37.5 µM (active)
23 | c1ccc2sc(SSN3CCOCC3)nc2c1 | – | 8.8 µM (active)
24 | O=C1CCCCCCCCCCCN1 | inactive | –
25 | O=C(Oc1ccccc1)c1ccccc1C(=O)Oc1ccccc1 | inactive | –

Read-out: Pselectin, SELP (gene 6403)
Experiment: BSK_4H_Pselectin: BioMAP Diversity Plus: 4H Assay for Pselectin Biomarker Activity (AID 2283026)
Settings: primary human endothelial cells (HUVEC); actives raise or lower the signal
Method in brief: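 Human vascular endothelium from umbilical vein; P-selectin measured by ELISA at 24 h post-dose, with cytotoxicity checked by sulforhodamine B total-protein staining in parallel cultures (0.1% SRB after 10% TCA fixation, read at 560 nm).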

Row | Compound | outcome | AC50
26 | C=CC(=O)NC(C)(C)C | inactive | –
27 | CC(C)CCCCCOC(=O)CS | inactive | –
28 | Oc1ccccc1Cc1ccccc1O | inactive | –
29 | C1CNCCN1 | inactive | –
30 | C[N+](C)(C)CCCNS(=O)(=O)C(F)(F)C(F)(F)C(F)(F)C(F)(F)C(F)(F)C(F)(F)C(F)(F)C(F)(F)F | – | 30 µM (active) and 16.8 µM (active)
31 | CCCCC1C(=O)N(c2ccccc2)N(c2ccccc2)C1=O | inactive | –
32 | c1ccc2sc(SSN3CCOCC3)nc2c1 | – | 4.4 µM (active)
33 | O=C1CCCCCCCCCCCN1 | inactive | –
34 | O=C(Oc1ccccc1)c1ccccc1C(=O)Oc1ccccc1 | inactive | –

Read-out: not listed separately
Experiment: BSK_4H_SRB: Viability Assessment in the BioMAP Diversity Plus: 4H Assay (AID 2283027);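 also: cells exposed to compound for 24 h before staining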;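 as to AC50: curves fitted both ways versus DMSO so AC50 may be loss or gain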
Settings: primary human endothelial cells (HUVEC)
Method in brief: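 Absorbance at 560 nm of SRB-stained total protein served as the viability read-out in confluent primary human umbilical vein endothelium 24 h after chemical treatment. Curves were fitted bidirectionally against DMSO as negative control.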

Row | Compound | outcome | AC50
35 | C=CC(=O)NC(C)(C)C | inactive | –
36 | CC(C)CCCCCOC(=O)CS | inactive | –
37 | Oc1ccccc1Cc1ccccc1O | inactive | –
38 | C1CNCCN1 | inactive | –
39 | C[N+](C)(C)CCCNS(=O)(=O)C(F)(F)C(F)(F)C(F)(F)C(F)(F)C(F)(F)C(F)(F)C(F)(F)C(F)(F)F | inactive | –
40 | CCCCC1C(=O)N(c2ccccc2)N(c2ccccc2)C1=O | inactive | –
41 | c1ccc2sc(SSN3CCOCC3)nc2c1 | – | 5.2 µM (active)
42 | O=C1CCCCCCCCCCCN1 | inactive | –
43 | O=C(Oc1ccccc1)c1ccccc1C(=O)Oc1ccccc1 | inactive | –

Read-out: not listed separately
Experiment: BSK_BE3C_SRB: Viability Assessment in the BioMAP Diversity Plus: BE3C Assay (AID 2283028);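 also: measured 24 h after chemical dosing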
Settings: primary human bronchial epithelial cells
Method in brief: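 Cytotoxicity read-out: SRB (0.1%) staining of TCA-fixed (10%) human lung bronchial epithelial cells, absorbance 560 nm, 24 h post-dosing. Curves fitted both directions relative to DMSO.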

Row | Compound | outcome
44 | C=CC(=O)NC(C)(C)C | inactive
45 | CC(C)CCCCCOC(=O)CS | inactive
46 | Oc1ccccc1Cc1ccccc1O | inactive
47 | C1CNCCN1 | inactive
48 | C[N+](C)(C)CCCNS(=O)(=O)C(F)(F)C(F)(F)C(F)(F)C(F)(F)C(F)(F)C(F)(F)C(F)(F)C(F)(F)F | inactive
49 | CCCCC1C(=O)N(c2ccccc2)N(c2ccccc2)C1=O | inactive
50 | c1ccc2sc(SSN3CCOCC3)nc2c1 | inactive
51 | O=C1CCCCCCCCCCCN1 | inactive
52 | O=C(Oc1ccccc1)c1ccccc1C(=O)Oc1ccccc1 | inactive
